Measurements taken from PubChem BioAssay AID2315 (National Center for Advancing Translational Sciences (NCATS), 2010).
Among all 290,000 compounds or so, about 27,000 (9.3%) were called active. Only a selection was taken, and actives are over-represented in it overall. A number with no mark means an inactive call. No stated cut-off is given here; in the data, active means inhibition mostly above about 28% (no sharp cut-off); inactive means mostly below about 43%.

Experiment: A qHTS for Small Molecule Inhibitors of Shiga Toxin; further: 0% is about no effect
Details: Vero cells, Shiga toxin protein synthesis inhibition reporter; at 38.7 µM, active compounds read high

SMILES	inhibition
CCOC(=O)CSc1nc2ccc(C)cc2[nH]1	46.5%
O=C(CN1CCN(c2ccc(F)cc2)CC1)Nc1ccccc1	-6.95%
Cc1oc2c(F)c(F)c(F)c(F)c2c1S(=O)(=O)Nc1cccc(C(F)(F)F)c1	-4.67%
Cc1cc(C)n2nc(CNS(=O)(=O)c3c(F)c(F)c(F)c(F)c3F)nc2n1	9.24%
COc1ccc(NC(=O)CSc2nc(SC)ns2)c(OC)c1	69.7% (active)
COc1ccc(CCNC(=O)c2c(C)nn(-c3ccccc3)c2Cl)cc1	15.3%
COC(=O)C1(C)NC(c2ccccc2OC)C2C(=O)N(c3ccccc3)C(=O)C21 (centres undefined)	-11.2%
CC(=O)Nc1ccc(NC(=O)CSc2ncnc3c2cnn3Cc2ccccc2)cc1	3.21%
CCc1cccc(NC(=O)CCNS(=O)(=O)c2cccc3nonc23)c1	-3.23%
O=C(Nc1cccc(NC(=O)c2ccco2)c1)c1cnccn1	7.98%
CC1Cc2ccccc2N1C(=O)CSc1nc2ccccc2o1 (centres undefined)	94.1% (active)
CC(C)c1ccc(NC2CCCN(C(=O)c3ccncc3)C2)cc1 (centres undefined)	-8.11%
Cc1nc(-c2ccc(Cl)cc2)sc1C(=O)NN	-18.4%
COC(=O)c1ccc(/C=N/N2C(C)CCCC2C)cc1 (centres undefined)	66.3% (active)
COc1ccc(Nc2oc(-c3ccccc3Cl)nc2C#N)cc1	20.6%
C/C(=N\NC(=O)c1ccoc1C)c1ccccc1O	104% (active)
CCOC(=O)c1ccc(NC(=O)Cn2nnc(-c3ccc(C)cc3)n2)cc1	-5.77%
NS(=O)(=O)c1cccc(NC(=O)CC23CC4CC(CC(Br)(C4)C2)C3)c1	-9.01%
COc1ccccc1N1CCN(C(=O)c2cc(-c3ccc(Cl)c(Cl)c3)on2)CC1	0.847%
Cc1cccc(-c2nc(CS(=O)CC(=O)NC(C)CCc3ccccc3)c(C)o2)c1 (centres undefined)	-4.68%
O=C(NCCCN1CCOCC1)c1cc(-c2ccccc2F)no1	54.8% (active)
CC(C)=C1SC(N2CCN(c3cccc(C)c3)CC2)=NC1=O	-21.2%
O=C(COC(=O)c1cccs1)NCc1cccs1	40% (active)
Cc1cccc(S(=O)(=O)N2CN(CC3CCCO3)c3nc4ccccc4nc32)c1 (centres undefined)	-6.17%

SMILES	inhibition
CC(C)CCn1cnc2c1c(=O)n(CC(=O)NC(N)=O)c(=O)n2Cc1ccccc1	6.66%
COc1ccc(CNC(=O)C(C)NCc2ccccc2Cl)cc1 (centres undefined)	-9.04%
Cc1snc(SCc2c(F)cccc2Cl)c1C#N	-6.99%
COC(=O)C1=CN(Cc2ccc(OC)cc2)C=C(C(=O)OC)C1c1ccc(O)c(OC)c1	-14.4%
COc1ccc(N2C(=O)C3C(C2=O)C(C(=O)c2ccccc2)N2CCCC32)cc1 (centres undefined)	19.2%
O=C(CCCOc1ccc(Cl)cc1Cl)NNC(=O)C1CCC1	27.9%
CC(=O)c1ccc(S(=O)(=O)N2CCC3(CC2)OCCO3)cc1	-3.96%
CC1Cc2cc(/C(O)=C3\C(=O)C(=O)N(Cc4cccnc4)C3c3ccccc3F)ccc2O1 (centres undefined)	-7.46%
Fc1ccc(/C=N/Nc2nc(-c3cccnc3)nc3ccccc23)cc1	47.7% (active)
Cn1c(=O)c2ccccc2n(CC(=O)Nc2ccc3c(c2)OCCO3)c1=O	-7.05%
O=C(c1n[nH]c2c1CCC2)N1CCCC(Nc2cccc(F)c2)C1 (centres undefined)	-2%
Cc1cccc(OCC(=O)NC2CC(C)(C)NC(C)(C)C2)c1	1.98%
O=C(Nc1ccn(Cc2ccccc2F)n1)c1ccc(COc2ccc(Cl)cc2Cl)o1	21.8%
O=C(CSc1nnc(Nc2ccccc2)s1)Nc1cccnc1Cl	-14.8%
O=C(c1cccnc1)N1CCN(S(=O)(=O)c2cccs2)CC1	-10.5%
Cn1c(C(=O)N2CCCC(C(=O)NCc3ccccc3)C2)cc2sccc21 (centres undefined)	18.4%
Cc1ccc2c(c1)c1ncn(Cc3ccc(F)cc3)c(=O)c1n2C	-13.4%
O=[N+]([O-])c1cccc(/C([O-])=C(/C(=S)Nc2ccccc2F)[n+]2ccccc2)c1	83.4% (active)
Cc1cc(C(=O)NCCc2ccc(Cl)cc2)c(C)o1	87.4% (active)
CCn1c(CNC(=O)c2cc(OC)c(OC)c(OC)c2)cc2cc(C)ccc21	2.16%
CC(Sc1nc2cc(Cl)ccc2s1)C(=O)Nc1ccc2c(c1)OCO2 (centres undefined)	0% (active)
CC(=O)Nc1ccc(S(=O)(=O)Nc2nc(-c3ccc(C(C)(C)C)cc3)cs2)cc1	-13.5%
Cc1nn(C(C)C(=O)NCCC2=CCCCC2)c(=O)c2nn(-c3ccccc3)c(C)c12 (centres undefined)	18.5%
COc1ccc(N/N=C2/CCCCC2=O)cc1	34.6%

SMILES	inhibition
COc1cc(/C=N/NC(=O)CNC(=O)c2ccncc2)ccc1OC(C)=O	-3.89%
CC(=O)C1=C(O)C(=O)N(c2ccc(Br)cc2)C1c1ccc([N+](=O)[O-])cc1 (centres undefined)	-5.69%
CC(=O)c1cccc(NC(=O)CN2C(=O)c3cccnc3Oc3ccc(Cl)cc32)c1	1.59%
Cc1nn(CC(=O)Nc2nc3ccccc3s2)c(C)c1[N+](=O)[O-]	26.1%
N#Cc1cccc(NC(=O)CN2CCCCCC2)c1	2.24%
Cc1nnc(SCC(=O)Nc2ccc(S(=O)(=O)Nc3ccc(Cl)nn3)cc2)s1	-5.8%
CC(=O)c1ccc(NC(=O)Cn2c(=O)oc3ccccc32)cc1	-3.29%
CCOC(=O)c1c(NC(=O)/C=C/c2ccco2)sc(C)c1C	-12.1%
O=C(Oc1cccc(NC2=NS(=O)(=O)c3ccccc32)c1)c1ccncc1	2.4%
COc1ccccc1N1CCN(S(=O)(=O)c2ccc(Cl)cc2)CC1	-2.2%
Cc1ccc(SCC(=O)c2sc(-c3ccccc3)nc2C)cc1	-2.76%
CCn1c(SCC(=O)c2ccc3ccccc3c2)nnc1-c1cccs1	-3.35%
COc1cccc(C(=O)CC(=O)C(=O)Nc2ccc([N+](=O)[O-])cc2C)c1	4.12%
COc1ccc(NC(=O)CNC(=O)Cc2ccccc2)cc1OC	3.87%
Nc1c(-c2cccc(Cl)c2)cnn1-c1cccc([N+](=O)[O-])c1	48.6% (active)
CC1C(=O)Nc2ccc(S(=O)(=O)N3CCN(c4ccccc4F)CC3)cc2NC1=O (centres undefined)	-0.75%
COc1ccc(N2CCN(C(=O)CNC(=O)c3ccc(Br)o3)CC2)cc1	-11.6%
N#CC1=C(N)N(c2ccccc2)C2=C(C(=O)CCC2)C1c1ccccc1 (centres undefined)	20.9%
COc1ccc(OCc2ccc(-c3nc4ccccc4c(=O)n3N)o2)cc1	129% (active)
COc1ccc(/C=C(/CC(=O)Nc2ccc(C)cc2)c2nc3ccccc3s2)cc1	19.4%
O=C(NC(=S)Nc1cccc(-c2ccc(CO)o2)c1)c1cccs1	127% (active)
Cc1c(C)c(C)c(S(=O)(=O)N2CCC3(CC2)OCCO3)c(C)c1C	-4.05%
Cc1ccc(OCC(=O)c2cc(C)n(Cc3ccco3)c2C)c([N+](=O)[O-])n1	50.3% (active)
O=C(NCCCN1CCOCC1)c1ccccc1NS(=O)(=O)c1ccc(F)cc1	43.2%

SMILES	inhibition
CC(=O)Nc1ccc(C(=O)CSc2nc3ccc(C)cc3[nH]2)cc1	23.5%
O=C(Nc1cccn(Cc2ccccc2Cl)c1=O)NC1CCCCC1	33%
O=C(O)c1cccc(N=NN2CCCCCC2)c1	139% (active)
Cc1ccc(S(=O)(=O)NCCSC(C)(C)C)cc1	-15.2%
COc1ccc(C2(C)NC(=O)N(CC(=O)c3ccc4c(c3)OCO4)C2=O)cc1 (centres undefined)	20.5%
O=C(Nc1ccc(N2CCCC2=O)cc1)c1cncc(Br)c1	-22%
O=[N+]([O-])c1cc(C(F)(F)F)ccc1NCCc1ccncc1	2.61%
CCCOC(=O)Cc1c(O)c2ccccc2[nH]c1=O	2.32%
Cc1cc(=O)[nH]c2nnnn12	-3.63%
CCc1cc(=O)oc2c(C)c(OCC(=O)NCCN3CCOCC3)ccc12	-2.76%
Cc1nnc(NC(=O)/C=C/c2ccco2)s1	45.9% (active)
CC(=O)N1CCN(CC(=O)Nc2ccc(SC(F)F)cc2)CC1	-12.2%
CN(Cc1ccc(F)cc1Cl)S(=O)(=O)c1cccs1	39.1%
CC(=O)N1CCc2c(sc(NC(=O)CCS(=O)(=O)c3ccccc3)c2C#N)C1	17.3%
O=C(CSc1nc2ccccc2[nH]1)c1cccs1	119% (active)
CCOC(=O)C(C)n1cnc2c(nnn2-c2cccc(OC)c2)c1=O (centres undefined)	41% (active)
COC(=O)c1ccccc1NC(=O)CSc1n[nH]c(-c2ccncc2)n1	4.61%
O=C(CSc1nnc(-c2ccc([N+](=O)[O-])cc2)o1)Nc1ccccn1	88.1% (active)
O=C(Nc1cccc(NC(=O)c2ccc(Br)cc2)c1)c1ccccc1	-7.53%
O=C(CCN1C(=O)[C@@H]2Cc3ccccc3CN2C1=O)NCCc1ccccc1	-8.8%
COc1ccc(-c2noc(CNC(=O)C(C)Oc3ccccc3)n2)cc1 (centres undefined)	11.6%
Cc1ccc(S(=O)(=O)N2CCN(c3ccccc3)CC2)cc1C	-9.21%
